Source: PubChem
PKM2 inh: PKM2 (human) enzyme inhibition; P14618; purified PKM2, ATP generation, Kinase-Glo luminescence; Potency, µM (series often up to 57.5 µM), usual class: inhibitors; 260,000 tested, 0.058% active; active means well fitted inhibition curve with a large enough effect; further: nearly all actives have a fitted effect of over 60% in size
Target sequence (P14618 whole entry, looked up): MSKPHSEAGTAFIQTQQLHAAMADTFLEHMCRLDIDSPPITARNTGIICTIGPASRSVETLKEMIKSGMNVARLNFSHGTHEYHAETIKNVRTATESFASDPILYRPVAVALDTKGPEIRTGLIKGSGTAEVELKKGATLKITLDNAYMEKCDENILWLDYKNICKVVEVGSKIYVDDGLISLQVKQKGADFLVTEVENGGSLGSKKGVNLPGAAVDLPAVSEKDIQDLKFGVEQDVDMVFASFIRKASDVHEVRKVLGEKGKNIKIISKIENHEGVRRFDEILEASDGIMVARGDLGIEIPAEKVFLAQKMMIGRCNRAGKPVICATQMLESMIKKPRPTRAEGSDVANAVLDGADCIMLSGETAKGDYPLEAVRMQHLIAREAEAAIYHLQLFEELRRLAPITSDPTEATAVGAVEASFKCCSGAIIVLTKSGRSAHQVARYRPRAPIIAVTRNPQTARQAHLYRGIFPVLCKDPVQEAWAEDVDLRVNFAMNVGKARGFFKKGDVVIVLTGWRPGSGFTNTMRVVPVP
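Enzyme run at intermediate activity with final 0.1 mM ADP, 0.5 mM PEP (50 mM imidazole pH7.2, 50 mM KCl, 7 mM MgCl2), incubated 1 h at r.t. ATP formed read by Kinase-Glo luminescence, normalized to no-enzyme (full inhibition) and uninhibited wells.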
Hits are given with their value; – = inactive. Many of the other results were omitted from the sample, so hits are more common in it than they were.

SMILES	PKM2 inh
CCCS(=O)(=O)c1c(S(=O)(=O)CCC)c2c(C)cccn2c1C(=O)N/N=C/c1cc(O)cc(O)c1	–
O=C(Nc1ccccc1)c1cc2ccccc2o1	11µM
COc1ccc(-c2cc(=O)[nH][nH]2)cc1	–
Cc1cc2c(NC(=O)Nc3ccc(C(C)(C)C)cc3)cccc2nn1	–
Cc1cc(C)cc(NC(=O)CSc2nncn2-c2ccccn2)c1	–
CN(C)c1ccc(/C=N/NC(=O)c2ccccc2O)o1	–
COc1ccc(N2C(=O)CC(Sc3nc4ccccc4s3)C2=O)cc1OC (stereo not drawn)	–
c1cc2c(cc1C1=NNC(=NC3CC3)SC1)OCCO2	14µM
O=C(C1CCC1)N1CCc2cc(S(=O)(=O)Nc3ccc4c(c3)OCO4)ccc21	–
O=[N+]([O-])c1cccc(COc2ncnc3cc([N+](=O)[O-])ccc23)c1	–
CCOc1ccc2nc(/N=C/c3c(C)[nH]n(-c4ccc(C)cc4)c3=O)sc2c1	13µM
CCOC(=O)c1c(-c2ccc(C)o2)csc1NC(=S)NC(=O)c1cccs1	–
Cc1nc(N=Nc2ccc(O)cc2)n[nH]1	13µM
Cc1cc(NC(=O)CSc2ccc(-c3ccc(F)cc3)nn2)no1	–
COc1ccccc1N1CCN(C(=O)CSc2nc(C)c(Cc3ccccc3)c(=O)[nH]2)CC1	–
O=C(COC(=O)c1cccs1)c1ccc2c(c1)OCCO2	28µM
O=C1/C(=C/Nc2ccc3c(c2)OCO3)CCc2ccccc21	25µM
COc1cccc(CNC(=O)CCC2CCCN(C(=O)c3cc(C4CC4)[nH]n3)C2)c1 (stereo not drawn)	–
O=C(COc1ccc(Cl)cc1Cl)Nc1ccccn1	14µM
O=C(Nc1ccc2c(c1)OCCO2)c1ccccn1	14µM
CCCn1c(N)c(C(=O)CSc2nc(C)cs2)c(=O)n(C)c1=O	–
CCOc1ccc2nc(SCC(=O)Nc3cc(C)on3)c(C)cc2c1	–
Nc1nonc1-c1nc2ccccc2n1CC(=O)N/N=C/c1ccc(-c2cccc(C(=O)O)c2)o1	–
COc1ccccc1N1CCN(C(=O)COc2ccc(S(=O)(=O)NC(C)C)cc2)CC1	–
CNS(=O)(=O)c1ccc(NCC2COc3ccccc3O2)c([N+](=O)[O-])c1 (stereo not drawn)	–
SMILES	PKM2 inh
Cc1c(O)c(O)cc2c1oc1c3ccccc3oc(=O)c21	–
C/C(=N\NC(=O)C1CCCN(S(=O)(=O)c2ccccc2)C1)c1ccccn1 (stereo not drawn)	–
COc1cccc(CSc2nc3ccncc3[nH]2)c1	14µM
O=C(O)C1Nc2c(O)cc(Cl)c([N+](=O)[O-])c2C2C=CCC12 (stereo not drawn)	–
COc1ccc(/C=N/Nc2nccnc2Cl)cc1	13µM
Nc1nc2c(c(=O)[nH]1)C(c1cccc3ccccc13)C1=C(N2)c2ccccc2C1=O (stereo not drawn)	–
CCOC(=O)N1CCN(S(=O)(=O)c2ccc(OCC)cc2)CC1	–
CC1(C)CC2(CC(c3ccccc3F)c3ccc(O)c(O)c3O2)NC(=S)N1 (stereo not drawn)	–
COc1ccc(CCN2CC(C(=O)N(C)Cc3c(C)n[nH]c3C)CCC2=O)cc1 (stereo not drawn)	–
NC(=O)c1oc2ccccc2c1NC(=O)CCc1ccccc1	–
COc1ccccc1CNC(=S)Nc1ccc2nc(N3CCN(C)CC3)cc(C)c2c1	–
COc1ccc2c(c1)OCC1=C2CCC2(C)C(=O)CC=C12 (stereo not drawn)	–
COc1cccc(/C=N/NC(=O)c2cc3c(OC)cccc3[nH]2)c1O	–
COC(=O)CCCC1=CC2=C(c3ccccc3)C(=O)C(C)(OC(=O)C3CCCC3)C(=O)C2=CN1Cc1ccc(OC)cc1 (stereo not drawn)	–
CN(C)c1ccc(/C=N/NC(=O)c2ccnn2C)cc1	7.9µM
Cc1c(C(=O)OCC[N+]2(C)CCCCC2)oc2ccccc12	–
CC(Sc1n[nH]c(N)n1)c1nc2scc(-c3cccs3)c2c(=O)[nH]1 (stereo not drawn)	–
COc1ccc(C(=O)NCc2oc(-c3ccccc3)cc2C(=O)O)cc1	–
CCN(CC)c1ccc(/C=N/NC(=O)c2ccoc2C)cc1	28µM
Cc1cc(C)n(C(=O)c2cc3c(s2)CCCC3)n1	–
COc1ccccc1NCC(=O)NNC(C)C(=O)Nc1cccc(Cl)c1 (stereo not drawn)	–
COc1ccc(N=Nc2n(C)c3ccccc3[n+]2C)cc1	13µM
CC(NC(=O)c1ccc(OC2CCN(Cc3ccccn3)CC2)cc1)c1ccccc1 (stereo not drawn)	–
CC(=O)N1[C@H](C)C=C[C@]1(Cc1ccccc1)C(=O)NCc1ccc(C)o1	–
COc1ccc(-c2ccc(Nc3ccc(C(=O)N4CCOCC4)cc3)nn2)cc1OC	–
SMILES	PKM2 inh
CCC(C)NC(=O)CSc1nc2ccccc2c(=O)n1-c1c(C)n(C)n(-c2ccccc2)c1=O (stereo not drawn)	–
CCN(CC)S(=O)(=O)c1cccc(C(=O)N/N=C/c2ccccn2)c1	–
CC(=O)N1CC(=O)N=C1SCC(=O)Nc1nc(C)c(-c2ccccc2)s1	–
Clc1nccnc1N/N=C/c1ccc(Br)cc1	14µM
COc1ccc(OCC(=O)N2CCN(S(=O)(=O)c3ccccc3[N+](=O)[O-])CC2)cc1	–
COc1cccc(/C=N/Nc2ncnc3c2[nH]c2ccc(C)cc23)c1OC	–
O=c1[nH]c(CN2CCN(c3ccc(O)cc3)CC2)nc2scc(-c3ccc(Cl)cc3)c12	–
COc1ccc(S(=O)(=O)/N=C2/C=CC(=O)C(C)=C2C)cc1	–
Cc1nnc(NC(=O)CSc2nc3c(c(=O)n(C)c(=O)n3C)n2C(C)C)s1	–
CCOC(=O)c1cnc(SCC(=O)c2ccc3c(c2)OCCO3)nc1N	–
COc1cc(C(=O)NC2CC(C)(C)NC(C)(C)C2)cc(OC)c1OC	–
Cc1ccc(-c2csc(NC(=O)/C=C/c3ccco3)c2C(=O)O)cc1	–
COc1cc(NC(=S)N2CCN(S(=O)(=O)c3ccc(C)cc3)CC2)cc(OC)c1	–
CC(C)CC(=O)Nc1nnc(S(=O)(=O)N2c3ccccc3CC2C)s1 (stereo not drawn)	–
CC1(C)CC(=O)c2c(oc3ccc(NS(=O)(=O)c4cccc5cccnc45)cc23)C1	–
COc1ccc(NC(=O)Nc2ccccc2C(N)=O)cc1	25µM
O=C1C=CC(=O)N1c1ccc(Sc2ccc([N+](=O)[O-])cc2)cc1	–
Cc1ccsc1/C=C1\CCc2ccccc2C1=O	25µM
O=C(c1ccc(S(=O)(=O)c2cccc(Cl)c2)c([N+](=O)[O-])c1)N1CCN(Cc2ccccc2)CC1	–
CCOC(=O)c1c(CSc2ccccc2)oc2cc(Br)c(O)c(CN(C)C)c12	–
O=C(c1ccc(Cl)c(S(=O)(=O)N2CCCCCC2)c1)N1CCOCC1	–
Cc1ccc(NC(=O)c2cc(-c3ccc(C)o3)nc3ccccc23)cc1	–
COc1ccc(S(=O)(=O)N2CCN(C(=O)C3CC3)CC2)cc1	–
CN(CCOC(=O)/C=C/c1ccco1)Cc1ccccc1	–
N#C/C(=C\Nc1ccc(Cl)cc1)S(=O)(=O)c1ccccn1	–
SMILES	PKM2 inh
NC(=O)CC(NC(=O)Cc1cccc2ccccc12)c1ccc(N2CCc3ccccc3C2)c([N+](=O)[O-])c1 (stereo not drawn)	–
COc1cc(N2C(=O)C=CC2=O)c(OC)cc1Cl	–
O=C(COc1ccc(Cl)cc1Cl)NC(=S)Nc1ccc(CN2CCOCC2)cc1	–
COc1ccc(-c2ccc(=O)n(CC(=O)Nc3cccc(O)c3)n2)cc1OC	–
Cn1c(-c2ccc([N+](=O)[O-])cc2)nc2ccccc21	–
COc1cccc(NC(=O)CSc2ccc(-c3sc(C)nc3C)nn2)c1	–
Cc1cccc(N2CCN(C(=O)c3cc4c(=O)n(C)c5ccccc5c4n3C)CC2C)c1 (stereo not drawn)	–
COc1cccc(S(=O)(=O)Nc2ccc(C(=O)N3CCN(C(=O)c4ccco4)CC3)cc2)c1	–
COc1ccccc1-c1nc(-c2ccccn2)no1	7.9µM
